From PubChem BioAssay
This excerpt belongs to a sample that is enriched for hits.
GluA2 TARP mod = modulators of AMPA receptor GluA2-stargazin complexes; 40,000 tested, 3.5% active; HEK293 GluA2+stargazin, membrane potential dye (FDSS), glutamate EC50; hits were called plate by plate, in both directions; calls only at 30 µM; O88602+P19491; AID 1259245;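 active = any of four per-well response measures lying three or more SD from its plate-wide compound average, in either direction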
GIRK2 act = GIRK2 channel activators by thallium flux; HEK293 GIRK2/NPY4 cells, thallium flux fluorescence; 34,000 tested, under 10 active; AID 1259324; P48051; activation (% efficacy), % for hits at 75 µM;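 active = primary screen hit, no activity in plain HEK293 cells, and in GIRK2-only cells above 5% efficacy rising with concentration; inactive = the rest, including fluorescent compounds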;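 note: efficacy is normalized control-subtracted fluorescence 15 s after thallium addition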
* = called active by the depositor; i = inactive; · = no result given; + = active, no number.

SMILES	GluA2 TARP mod	GIRK2 act
COc1ccc(C2(CNS(C)(=O)=O)CCCC2)cc1	i	i
COc1ccc(C(=O)CSc2nccn(-c3cccc4ccccc34)c2=O)cc1OC	i	·
COC(=O)c1ccc2c(=O)n(Cc3ccc(C(=O)NCCCN4CCOCC4)cc3)c(=S)[nH]c2c1	+	i
Cc1ccc(C(=O)N2CCCc3ccccc32)cc1S(=O)(=O)N1CCOCC1	+	·
COc1cccc(C(=O)Nc2ccc3nc(C)n(-c4ccc(C)cc4)c(=O)c3c2)c1	i	·
COCC(=O)N1CCCc2ccc(NC(=O)NC(c3ccccc3)c3ccccc3)cc21	·	i
CC(C)C(=O)Nc1ccc(C(=O)NCCNC(=O)c2ccc(C(C)(C)C)cc2)cc1	i	i
CC(C)(Oc1ccc(Cl)cc1)C(=O)N(Cc1ccsc1)Cc1ccccn1	·	i
CC(C)C(=O)NCCCn1nc(-c2ccco2)ccc1=O	i	i
CCOC(=O)c1c(C)c(C(=O)NCc2ccco2)c(C)n1CC	+	i
O=C(CCc1ccccc1)Nc1ccc2c(c1)CN(S(=O)(=O)c1ccccc1)CC2	i	i
O=S(=O)(c1ccc(Oc2ccccc2Cl)cc1)N1CCCC1	+	·
Cc1ccc(C)c(OCC(O)Cn2c(C3CC(=O)N(c4ccc(F)cc4)C3)nc3ccccc32)c1 (stereo not drawn)	i	i
CCc1cccc(CC)c1NC(=O)c1cncc(Br)c1	i	i
COc1ccc(F)cc1S(=O)(=O)Nc1ccc(-c2ccc(=O)n(C)n2)cc1	i	i
COc1ccc(N(C)S(=O)(=O)c2ccsc2-c2nc(-c3ccc(SC)cc3)no2)cc1	+	i
COc1ccc(C)c2sc(N(CCN3CCOCC3)C(=O)c3ccccc3)nc12	i	·
Cc1ccccc1-c1ccc(N2CCC(C(=O)NCc3cccnc3)CC2)nn1	i	i
CSc1ncccc1C(=O)Nc1ccc2c(c1)N(C(=O)c1ccco1)CC2	i	i
O=C(NCc1cccc2ccccc12)N(CCc1ccccc1)Cc1ccccn1	+	i
O=S(=O)(NCC(O)c1ccc(C(F)(F)F)cc1)c1ccccc1Cl (stereo not drawn)	i	i
CN1CCN(CC(O)COCCOc2ccc(Br)cc2)CC1 (stereo not drawn)	i	i
O=C(NCc1ccccc1)C(=O)Nc1c2c(nn1-c1ccc(Cl)cc1)CS(=O)(=O)C2	i	i
COc1cc(C)c(S(=O)(=O)NCCOc2ccc(-c3ccc(F)cc3)nn2)cc1C	+	i
COc1ccc(S(=O)(=O)/N=C2/C=C(Nc3ccc(C)cc3)C(=O)c3ccccc32)cc1	+	·
SMILES	GluA2 TARP mod	GIRK2 act
CCC(=O)Nc1nc2ccc([N+](=O)[O-])cc2s1	+	i
CSc1ccccc1NC(=O)C(=O)NCC1CCN(Cc2cc(C)oc2C)CC1	+	i
CC(NC(=O)c1ccc(S(=O)(=O)N2CCOCC2)o1)c1ccccc1 (stereo not drawn)	i	i
CCOc1ccccc1NC(=O)CSc1nccn2nc(-c3ccc(C)cc3)cc12	·	i
CC(=O)Nc1ccc(S(=O)(=O)n2nc(C)c(C)c2C)cc1	+	·
CC(C)S(=O)(=O)c1ccc(C(=O)Nc2nc3ccc(Br)cc3s2)cc1	+	·
O=C(NCCc1c[nH]c2ccccc12)C(=O)NCc1ccc(F)cc1	i	·
COc1ccccc1N1CC(C)Cn2c1nc1c2c(=O)n(Cc2cccc(C)c2)c(=O)n1C (stereo not drawn)	i	·
COc1ccc(OC)c(S(=O)(=O)Nc2ccc3c(c2)N(S(=O)(=O)c2cccs2)CCC3)c1	+	i
COc1ccc(-c2cn(CC(=O)NC3CCCCC3)nc2N2CCOCC2)cc1	·	i
COCCN1CCC(CNC(=O)Cc2ccc(OC)cc2)CC1	·	i
CCCCn1cnc2c(-c3ccccc3)cn(CC(=O)Nc3cccc(C(=O)OC)c3)c2c1=O	i	i
O=C(Nc1ccc2c(c1)CN(C(=O)C1CC1)CC2)c1ccsc1	i	i
Cc1ccc(NC(=O)c2n[nH]nc2Nc2cccc(F)c2)cc1C	i	i
CC12CCC(C(=O)Nc3ccccc3-n3cccc3)(CC1=O)C2(C)C (stereo not drawn)	+	·
Cc1cc(N(C)C)nc(NCCNC(=O)Nc2ccc(C)c(C)c2)n1	i	i
COc1ccc(Cl)cc1NC(=O)Nc1ccc(-n2nnn(CC(N)=O)c2=O)cc1	i	i
CSc1cccc2sc(NC(=O)C3CCCCC3)nc12	i	i
Cc1ccccc1NC(=O)CCCOc1ccccc1	i	i
Cc1cccc(Nc2ccc(N3CCN(C(=O)C4CCCO4)CC3)nn2)n1 (stereo not drawn)	·	i
NC(=O)CSc1nc(-c2ccccc2)c(NC(=O)CCCc2ccccc2)s1	+	i
COC(=O)c1sccc1S(=O)(=O)N(CC(=O)Nc1cccc(OC)c1)c1ccc(Cl)cc1	+	i
OCCCc1nc2ccccc2n1Cc1ccc(F)cc1	i	·
